Results taken from publication PMC7862700, “An all-to-all approach to the identification of sequence-specific readers for epigenetic DNA modifications on cytosine”.

What was measured:
Experiment in all cases: DAPPL (digital affinity profiling via proximity ligation, sequencing); 10 mM Tris-HCl pH 7.5, 50 mM NaCl, 1 mM DTT, 4% glycerol, room temperature, 30 min; GST-TFs on glutathione beads, 16-mer random dsDNA library, 0.1% formaldehyde crosslink after washing; high values mean tight binding
FEV = target: T1, FEV (Homo sapiens, UniProt Q99581 1-238); settings: protein: recombinant; tags: N-terminal GST; dsDNA, one strand shown
T1 sequence: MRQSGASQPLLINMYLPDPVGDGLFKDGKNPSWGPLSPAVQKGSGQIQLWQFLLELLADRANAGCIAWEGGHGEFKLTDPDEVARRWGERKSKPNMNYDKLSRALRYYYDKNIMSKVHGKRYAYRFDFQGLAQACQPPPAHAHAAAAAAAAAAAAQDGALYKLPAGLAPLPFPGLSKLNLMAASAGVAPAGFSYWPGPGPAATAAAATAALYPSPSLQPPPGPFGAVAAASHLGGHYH
Outline: (§1)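 Yeast served to express human transcription factors as GST fusions, which were then captured on glutathione beads and labelled with DNA barcodes. Pooled with a tag-only sample, they were incubated with 200 nmole of a 16-mer random double-stranded DNA library for 30 min at room temperature in Tris/NaCl/DTT/glycerol buffer, washed, crosslinked with 0.1% formaldehyde, ligated by proximity, amplified by PCR and sequenced. Dividing each hexamer's read frequency for a factor by its frequency for the tag-only sample gives the binding signal.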

ETV5 = ETV5 (Homo sapiens, UniProt P41161 1-510); settings: protein: recombinant; tags: N-terminal GST; dsDNA, one strand shown
ETV5, sequence (P41161 whole entry): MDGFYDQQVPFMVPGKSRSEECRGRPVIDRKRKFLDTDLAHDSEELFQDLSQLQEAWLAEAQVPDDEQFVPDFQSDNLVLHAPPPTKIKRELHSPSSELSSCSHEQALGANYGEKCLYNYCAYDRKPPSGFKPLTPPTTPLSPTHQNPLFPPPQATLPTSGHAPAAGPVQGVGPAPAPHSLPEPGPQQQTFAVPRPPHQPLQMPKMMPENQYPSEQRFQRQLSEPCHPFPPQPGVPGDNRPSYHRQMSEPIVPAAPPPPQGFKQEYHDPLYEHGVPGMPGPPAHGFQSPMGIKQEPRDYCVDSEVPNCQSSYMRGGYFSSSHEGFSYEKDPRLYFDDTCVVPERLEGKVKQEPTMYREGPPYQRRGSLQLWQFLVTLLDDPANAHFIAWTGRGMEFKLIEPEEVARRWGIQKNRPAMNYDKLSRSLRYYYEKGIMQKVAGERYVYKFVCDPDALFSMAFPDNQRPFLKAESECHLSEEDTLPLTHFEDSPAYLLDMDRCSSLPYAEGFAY
Outline: as §1

HSF1 = HSF1 (Homo sapiens, UniProt Q00613 1-529); settings: protein: recombinant; tags: N-terminal GST; chain copies: 3; dsDNA, one strand shown
HSF1, sequence (Q00613 whole entry): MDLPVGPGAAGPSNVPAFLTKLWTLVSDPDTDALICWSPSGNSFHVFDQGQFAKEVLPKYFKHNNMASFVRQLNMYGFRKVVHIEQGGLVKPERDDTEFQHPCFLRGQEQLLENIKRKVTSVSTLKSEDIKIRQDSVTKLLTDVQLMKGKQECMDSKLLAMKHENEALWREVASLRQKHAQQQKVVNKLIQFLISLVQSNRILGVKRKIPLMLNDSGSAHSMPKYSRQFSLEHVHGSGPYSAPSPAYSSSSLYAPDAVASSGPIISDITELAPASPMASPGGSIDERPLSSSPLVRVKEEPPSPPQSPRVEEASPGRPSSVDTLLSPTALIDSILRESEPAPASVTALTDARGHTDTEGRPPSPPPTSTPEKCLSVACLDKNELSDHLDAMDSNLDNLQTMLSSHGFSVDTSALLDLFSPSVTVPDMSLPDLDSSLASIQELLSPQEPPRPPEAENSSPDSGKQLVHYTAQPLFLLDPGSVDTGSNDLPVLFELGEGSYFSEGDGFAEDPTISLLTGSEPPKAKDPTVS
Outline: as §1

SPIC = target: T2, SPIC (Homo sapiens, UniProt Q8N5J4 1-248); settings: protein: recombinant; tags: N-terminal GST; dsDNA, one strand shown
T2 sequence: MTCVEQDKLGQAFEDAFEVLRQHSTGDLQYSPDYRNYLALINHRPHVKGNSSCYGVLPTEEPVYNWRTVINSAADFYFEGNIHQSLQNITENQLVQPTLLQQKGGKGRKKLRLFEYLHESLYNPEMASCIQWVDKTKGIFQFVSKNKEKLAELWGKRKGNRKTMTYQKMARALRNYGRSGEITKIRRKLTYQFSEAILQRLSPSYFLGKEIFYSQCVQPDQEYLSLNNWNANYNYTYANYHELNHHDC
Outline: as §1

ELF4 = ELF4 (Homo sapiens, UniProt Q99607 1-663); settings: protein: recombinant; tags: N-terminal GST; dsDNA, one strand shown
ELF4, sequence (Q99607 whole entry): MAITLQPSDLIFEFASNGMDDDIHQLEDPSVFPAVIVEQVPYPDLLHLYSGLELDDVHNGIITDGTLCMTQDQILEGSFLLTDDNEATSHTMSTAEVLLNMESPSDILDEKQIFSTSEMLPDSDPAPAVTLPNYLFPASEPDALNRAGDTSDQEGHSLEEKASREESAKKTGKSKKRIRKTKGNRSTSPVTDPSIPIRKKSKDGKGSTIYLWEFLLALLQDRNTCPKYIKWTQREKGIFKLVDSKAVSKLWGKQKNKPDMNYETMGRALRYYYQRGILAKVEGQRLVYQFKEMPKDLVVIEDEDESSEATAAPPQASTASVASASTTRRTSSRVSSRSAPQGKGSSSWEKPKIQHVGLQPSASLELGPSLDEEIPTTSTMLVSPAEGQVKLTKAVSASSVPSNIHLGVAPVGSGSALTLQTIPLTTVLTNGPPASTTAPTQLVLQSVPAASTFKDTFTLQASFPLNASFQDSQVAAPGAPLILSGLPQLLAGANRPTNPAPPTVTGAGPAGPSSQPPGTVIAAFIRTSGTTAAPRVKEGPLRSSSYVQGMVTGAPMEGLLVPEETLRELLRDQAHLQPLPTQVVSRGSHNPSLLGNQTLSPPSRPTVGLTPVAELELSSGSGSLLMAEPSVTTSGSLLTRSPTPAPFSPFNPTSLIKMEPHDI
Outline: as §1

ELK4 = target: T3, ELK4 (Homo sapiens, UniProt P28324-2 1-405); settings: protein: recombinant; tags: N-terminal GST; dsDNA, one strand shown
T3 sequence: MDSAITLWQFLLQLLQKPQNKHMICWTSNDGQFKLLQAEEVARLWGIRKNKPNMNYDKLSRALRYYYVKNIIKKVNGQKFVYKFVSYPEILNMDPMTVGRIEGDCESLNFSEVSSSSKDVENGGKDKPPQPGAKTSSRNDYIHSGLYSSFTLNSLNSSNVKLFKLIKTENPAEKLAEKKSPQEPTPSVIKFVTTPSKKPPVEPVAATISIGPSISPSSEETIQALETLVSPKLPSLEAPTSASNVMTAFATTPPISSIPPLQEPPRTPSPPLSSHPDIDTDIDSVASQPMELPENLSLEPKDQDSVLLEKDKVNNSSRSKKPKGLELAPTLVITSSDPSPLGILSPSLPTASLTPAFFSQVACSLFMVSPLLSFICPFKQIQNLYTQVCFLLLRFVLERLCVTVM
Outline: as §1

ETV2 = target: T4, ETV2 (Homo sapiens, UniProt O00321 1-342); settings: protein: recombinant; tags: N-terminal GST; dsDNA, one strand shown
T4 sequence: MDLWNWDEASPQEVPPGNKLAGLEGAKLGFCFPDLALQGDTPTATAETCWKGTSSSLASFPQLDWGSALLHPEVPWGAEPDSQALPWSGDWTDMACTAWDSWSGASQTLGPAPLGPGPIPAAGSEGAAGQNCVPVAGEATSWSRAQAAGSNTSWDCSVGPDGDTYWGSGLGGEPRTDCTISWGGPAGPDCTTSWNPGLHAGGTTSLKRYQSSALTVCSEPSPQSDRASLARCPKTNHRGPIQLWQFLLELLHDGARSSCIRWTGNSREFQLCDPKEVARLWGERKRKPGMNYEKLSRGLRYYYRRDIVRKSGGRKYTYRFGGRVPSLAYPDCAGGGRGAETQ
Outline: as §1

ELF3 = target: T5, ELF3 (Homo sapiens, UniProt P78545 1-371); settings: protein: recombinant; tags: N-terminal GST; dsDNA, one strand shown
T5 sequence: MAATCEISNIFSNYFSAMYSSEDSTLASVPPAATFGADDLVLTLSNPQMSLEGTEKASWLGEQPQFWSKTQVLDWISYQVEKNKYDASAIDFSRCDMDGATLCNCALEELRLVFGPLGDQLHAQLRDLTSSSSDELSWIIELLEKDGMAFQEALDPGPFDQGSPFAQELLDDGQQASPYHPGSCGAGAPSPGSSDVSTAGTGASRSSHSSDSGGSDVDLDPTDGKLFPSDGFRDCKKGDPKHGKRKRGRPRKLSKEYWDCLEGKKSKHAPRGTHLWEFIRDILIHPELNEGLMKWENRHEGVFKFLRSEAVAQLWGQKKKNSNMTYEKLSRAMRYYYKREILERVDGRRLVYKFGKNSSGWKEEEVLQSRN
Outline: as §1

CRX = CRX (Homo sapiens, UniProt O43186 1-299); settings: protein: recombinant; tags: N-terminal GST; dsDNA, one strand shown
CRX, sequence (O43186 whole entry): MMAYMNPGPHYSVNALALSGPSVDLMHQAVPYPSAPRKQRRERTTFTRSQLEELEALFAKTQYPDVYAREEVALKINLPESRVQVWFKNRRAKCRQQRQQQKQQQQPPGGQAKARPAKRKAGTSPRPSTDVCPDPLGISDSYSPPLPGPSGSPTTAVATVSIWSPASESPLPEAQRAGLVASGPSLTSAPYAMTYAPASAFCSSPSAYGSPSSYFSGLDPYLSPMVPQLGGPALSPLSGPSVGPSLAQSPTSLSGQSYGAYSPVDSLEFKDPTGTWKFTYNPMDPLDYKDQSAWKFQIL
Outline: as §1

In the case of TCTCGC, the binding signal (FEV) is reported as 1.64 fold enrichment (6-mer frequency, TF over GST control), the binding signal (ETV5) is reported as 1.6 fold enrichment (6-mer frequency, TF over GST control) and the binding signal (HSF1) is reported as 2.5 fold enrichment (6-mer frequency, TF over GST control). For the same sequence, the binding signal (SPIC) was 1.4 fold enrichment (6-mer frequency, TF over GST control), the binding signal (ELF4) was 1.75 fold enrichment (6-mer frequency, TF over GST control) and the binding signal (ELK4) was 1.76 fold enrichment (6-mer frequency, TF over GST control). The binding signal (ETV2) was 1.96 fold enrichment (6-mer frequency, TF over GST control), the binding signal (ELF3) was 1.88 fold enrichment (6-mer frequency, TF over GST control) and the binding signal (CRX) was 1.84 fold enrichment (6-mer frequency, TF over GST control).
